Compound activity as filed in PubChem.
This is one part of a sample in which hits are shown more often than they occur.
CBX7 AlphaScr: blocks human CBX7 binding to H3K27me3 peptide | AlphaScreen His6-CBX7 / biotin-H3K27me3 peptide binding; hits give low values | 1.1% of 66,000 active | O95931 | AID 1224903 | normalised signal (fraction of DMSO) (concentration not given with the values); in the data active = normalised signal below about 0.5
Target sequence (O95931 whole entry, looked up): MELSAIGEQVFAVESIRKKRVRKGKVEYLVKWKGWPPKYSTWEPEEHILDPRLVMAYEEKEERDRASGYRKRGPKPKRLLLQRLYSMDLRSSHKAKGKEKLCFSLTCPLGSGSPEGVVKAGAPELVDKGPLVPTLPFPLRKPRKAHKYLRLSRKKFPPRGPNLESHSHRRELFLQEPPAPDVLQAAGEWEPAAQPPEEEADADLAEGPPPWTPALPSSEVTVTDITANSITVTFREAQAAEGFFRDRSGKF
Starred values were filed as active, the others as inactive.

For CC(=O)Nc1ccc(Nc2nc(-c3sc(NC(C)=O)nc3C)cs2)cc1 the results were CBX7 AlphaScr 0.92.
Cc1ccc(NC(=O)c2ccc(Nc3nnc(C)c4ccccc34)cc2)cc1 was read as CBX7 AlphaScr 1.
`COc1ccccc1OCc1nc2ccccc2n1Cc1ccccc1` gave CBX7 AlphaScr 1.1.
CCOC(=O)c1cnc2ccc(OCC)cc2c1N1CCN(c2ccccc2OC)CC1 was read as CBX7 AlphaScr 0.46*.
For Cc1ccc(CC(C)CC(=O)Nc2cc(C)ccc2C)cc1 (stereo not given) the results were CBX7 AlphaScr 1.1.
For Brc1ccc(NCc2nc3ccccc3n2CCOc2ccccc2)cc1 the results were CBX7 AlphaScr 1.
Screening CCOC(=O)c1cnc2c(C)cccc2c1Nc1ccc(N(C)C)cc1 returned CBX7 AlphaScr 0.25*.
CCCCOCC(O)Cn1c(CO)nc2ccccc21 (stereo not given) was read as CBX7 AlphaScr 1.
For Cc1ccccc1Nc1c(-c2ccc(F)cc2)nc2cnccn12 the results were CBX7 AlphaScr 1.1.
Screening Cc1ccccc1Nc1nc(-c2c(C)nc3ccccn23)cs1 returned CBX7 AlphaScr 0.88.
CCc1ccc(C(=O)CC2(O)C(=O)N(Cc3ccccc3C)c3ccccc32)cc1 (stereo not given) was read as CBX7 AlphaScr 0.45*.
Screening Cc1ccc(-c2ccc(=O)n(CCC(=O)NCc3cccnc3)n2)cc1 returned CBX7 AlphaScr 1.
Screening CCc1cc2c(=O)c(-c3nc4ccccc4n3C)c(C)oc2c(CN2CCCCC2)c1O returned CBX7 AlphaScr 0.99.
For COc1ccc(-c2nc3cc(C)ccc3o2)cc1NC(=O)c1ccc(Cl)cc1Cl the results were CBX7 AlphaScr 0.97.
Fc1ccc(Nc2c(-c3ccccc3)nc3ccccn23)cc1 was read as CBX7 AlphaScr 1.
For Clc1ccc(-c2csc(Nc3ccc(Br)cc3)n2)cc1 the results were CBX7 AlphaScr 0.7.
For CCOC(=O)c1cccc(NC(=O)c2cc3c(-c4ccc(OC)c(OC)c4)nn(C)c3s2)c1 the results were CBX7 AlphaScr 0.87.
C=CCc1cc(C)ccc1OCC(O)CN1CCCCC1 (stereo not given) was read as CBX7 AlphaScr 1.
`O=C(c1ccc2c(c1)N(Cc1ccc(F)cc1Cl)C(=O)CS2)N1CCC2(CC1)OCCO2` gave CBX7 AlphaScr 1.2.
COc1ccc(OCc2nc(C#N)c(N3CCN(c4ccc(OC)cc4)CC3)o2)cc1 was read as CBX7 AlphaScr 0.69.
For O=C(NCc1ccccn1)C(=O)Nc1ccc2c(c1)OCO2 the results were CBX7 AlphaScr 0.99.
Screening O=C(CN1N=C(c2ccc(Cl)cc2)CCC1=O)NC1CCCCC1 returned CBX7 AlphaScr 0.99.
Screening N#Cc1nc(COc2ccc(Cl)cc2)oc1N1CCN(Cc2ccccc2)CC1 returned CBX7 AlphaScr 0.71.
Screening Cc1cccc(-c2nnc(NC(=O)c3ccc(Cl)cc3)o2)c1 returned CBX7 AlphaScr 0.86.
Cc1cccc(-c2nnc(SCC(=O)Nc3nccs3)o2)c1 was read as CBX7 AlphaScr 1.4.
`COc1ccc(-c2nc(SCC(=O)Nc3ccc(F)cc3)c(-c3ccc(OC)cc3)[nH]2)cc1` gave CBX7 AlphaScr 1.
CCc1nnc(NC(=O)c2ccc(S(=O)(=O)N(C)C)cc2)o1 was read as CBX7 AlphaScr 0.042*.
For N#Cc1nc(COc2ccc(F)cc2)oc1N1CCCCCC1 the results were CBX7 AlphaScr 0.5*.
Screening Cc1onc(-c2ccccc2Cl)c1-c1nc(Cc2ccccc2)no1 returned CBX7 AlphaScr 0.83.
`CCOC(=O)c1cnc2ccc(C)cc2c1Nc1ccc(C)cc1` gave CBX7 AlphaScr 1.1.
O=c1cc(-c2ccccc2)nc(Nc2nc3ccccc3o2)[nH]1 was read as CBX7 AlphaScr 1.5.
`COc1ccc(-c2nnc(Nc3ccc(Cl)cc3)c3ccccc23)cc1` gave CBX7 AlphaScr 0.97.
For COc1ccccc1CNC(=O)CSCc1nc(-c2ccccc2Cl)oc1C the results were CBX7 AlphaScr 0.87.
`CCCCN(CCCNC(=O)c1cc(-c2ccncc2)nc2ccccc12)c1ccccc1` gave CBX7 AlphaScr 0.77.
For CCCN1CCCc2cc(CN(C(=O)Nc3ccc(Cl)c(Cl)c3)C(C)CC)ccc21 (stereo not given) the results were CBX7 AlphaScr 0.59.
For CCCCOc1ccc(C(=O)Nc2nc3ccc(OCC)cc3s2)cc1 the results were CBX7 AlphaScr 1.
For CC(c1ccncc1)N(CCN(C)C)C(=O)Nc1ccccc1 (stereo not given) the results were CBX7 AlphaScr 0.98.
For COc1ccc(NC(CNS(=O)(=O)c2ccc(Cl)cc2)c2ccccc2)cc1 (stereo not given) the results were CBX7 AlphaScr 0.54.
For COc1ccc(-c2cc(C(=O)NCc3ccccc3)c3cc(C(C)C)ccc3n2)cc1 the results were CBX7 AlphaScr 0.99.
For COc1cccc(-c2nc(SCC(=O)NC3CCCC3)c(-c3ccc(C)cc3)[nH]2)c1 the results were CBX7 AlphaScr 0.92.
Screening CCc1ccc(S(=O)(=O)Nc2ccc3oc4c(c3c2)CC(C(C)(C)C)CC4)cc1 (stereo not given) returned CBX7 AlphaScr 0.78.
Cn1c(CNc2ccccc2O)nc2ccccc21 was read as CBX7 AlphaScr 0.46*.
N#Cc1c(-c2ccc(F)cc2)c(C#N)c(=O)n(N)c1N was read as CBX7 AlphaScr 0.16*.
For O=C(c1ccccc1)N1CCn2c3c(c4cc(C5CCCCC5)ccc42)CCCC31 (stereo not given) the results were CBX7 AlphaScr 0.69.
Fc1ccc(-c2nnc3ccc(NCCCN4CCN(Cc5ccccc5)CC4)nn23)cc1 was read as CBX7 AlphaScr 0.82.
`CCOc1ccccc1CN(CCc1ccc2c(c1)OCO2)Cc1ccccn1` gave CBX7 AlphaScr 0.069*.
Screening FC(F)(F)c1cccc(Nc2c(-c3ccsc3)nc3ncccn23)c1 returned CBX7 AlphaScr 1.2.
`NC(=O)c1ccc(-c2ncc(-c3ccccc3)o2)cc1` gave CBX7 AlphaScr 0.42*.
Screening O=C(Nc1ccccc1-c1nc2ccccc2s1)c1ccccc1 returned CBX7 AlphaScr 1.
Screening O=C(Nc1ccc(-c2csc(Nc3cccc(Cl)c3)n2)cc1)c1ccccc1 returned CBX7 AlphaScr 0.78.
Screening CCCCN(CC)S(=O)(=O)c1ccc(C(=O)Nc2ccc(-c3nc4ccccc4[nH]3)cc2)cc1 returned CBX7 AlphaScr 0.98.
For O=C(N1CC=C(c2ccccc2)CC1)C1(S(=O)(=O)c2ccc(Cl)cc2)CC1 the results were CBX7 AlphaScr 1.
Screening Cc1ccc(CNC(=O)c2sc(-n3cccc3)nc2C)cc1 returned CBX7 AlphaScr 0.72.
`CCc1cccc(NC(=O)C(Cc2ccccc2)NS(=O)(=O)c2ccc3c(c2)CCC(=O)N3)c1` (stereo not given) gave CBX7 AlphaScr 0.92.
CCC1CCCCN1S(=O)(=O)c1ccc(C(=O)Nc2nnc(-c3ccc(OC)cc3)o2)cc1 (stereo not given) was read as CBX7 AlphaScr 0.79.
For Cc1ccc(C)c(-c2csc(Nc3ccc4c(c3)OCO4)n2)c1 the results were CBX7 AlphaScr 0.35*.
Screening CCOc1ccc(-c2nnc(Nc3cccc(O)c3)c3ccccc23)cc1 returned CBX7 AlphaScr 0.49*.
For COc1cc(-c2nc(-c3ccc(C)c(C)c3)c(-c3ccc(C)c(C)c3)[nH]2)cc(OC)c1O the results were CBX7 AlphaScr 0.49*.
Screening O=C(NCc1ccc(Cl)cc1)c1cccc2c1C(=O)N(C1CCCCC1)C2 returned CBX7 AlphaScr 1.1.
